{"source": "the supplement of paper PMC12350171", "note": "Counter-ions that a name gives are not always drawn.", "data": [{"test_system": "Haemophilus parainfluenzae", "assay": "growth AUC normalised to DMSO control (fraction of control); higher = less growth inhibition, active = hit call of the paper", "details": "20 µM;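 active = AUC significantly below DMSO controls by Student t-fit with adjusted P under 0.01; inactive = not significantly reduced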", "how_it_was_run": "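Pathogens were passaged twice under anaerobic conditions, then inoculated into pre-reduced mGAM plates at a starting OD578 of 0.01, with compound at 20 μM and 1% DMSO, and sealed with breathable membranes. For Haemophilus parainfluenzae, the medium was supplemented with hemin and NAD. OD578 was read every hour for 24 h in three biological replicates. Growth-curve AUC was calculated by the trapezoidal rule up to the exponential-to-stationary transition and normalised to DMSO controls on the same plate.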", "values": [{"smiles": "COc1ccc(C(=O)NCc2cccnc2)cc1C(=O)NCc1cccnc1", "note": "[Picotamide monohydrate]", "growth AUC normalised to DMSO control": "0.997 (inactive)"}, {"smiles": "C[C@@H](O)[C@H]1C(=O)N2C(C(=O)O)=C(S[C@@H]3CN[C@H](C(=O)N(C)C)C3)[C@H](C)[C@H]12", "note": "[Meropenem]", "growth AUC normalised to DMSO control": "0.283 (active)"}, {"smiles": "c1ccc([C@H]2CN3CCSC3=N2)cc1", "note": "[Levamisole hydrochloride]", "growth AUC normalised to DMSO control": "0.991 (inactive)"}, {"smiles": "CN1C(C(=O)Nc2ccccn2)=C(O)c2ccccc2S1(=O)=O", "note": "[Piroxicam]", "growth AUC normalised to DMSO control": "1.01 (inactive)"}, {"smiles": "CCOC(=O)[C@H](CCc1ccccc1)N[C@@H](C)C(=O)N1CCC[C@H]1C(=O)O", "note": "[Enalapril maleate]", "growth AUC normalised to DMSO control": "1.03 (inactive)"}, {"smiles": "OCCN1CCN(CCCN2c3ccccc3Sc3ccc(Cl)cc32)CC1", "note": "[Perphenazine]", "growth AUC normalised to DMSO control": "0.924 (inactive)"}, {"smiles": "Nc1c(Br)cc(Br)cc1CN[C@H]1CC[C@H](O)CC1", "note": "[Ambroxol hydrochloride]", "growth AUC normalised to DMSO control": "0.988 (inactive)"}, {"smiles": "CNC(=C[N+](=O)[O-])NCCSCc1ccc(CN(C)C)o1", "note": "[Ranitidine hydrochloride]", "growth AUC normalised to DMSO control": "0.992 (inactive)"}, {"smiles": "CC1(C)O[C@@H]2[C@@H](CO[C@@]3(COS(N)(=O)=O)OC(C)(C)O[C@@H]23)O1", "note": "[Topiramate]", "growth AUC normalised to DMSO control": "1.03 (inactive)"}, {"smiles": "O=C1Cc2cc(CCN3CCN(c4nsc5ccccc45)CC3)c(Cl)cc2N1", "note": "[Ziprasidone  hydrochloride monohydrate]", "growth AUC normalised to DMSO control": "1.03 (inactive)"}, {"smiles": "O=C(O)CCCC[C@@H]1SC[C@@H]2NC(=O)N[C@@H]21", "note": "[Biotin]", "growth AUC normalised to DMSO control": "1.01 (inactive)"}, {"smiles": "CCc1nn(CCCN2CCN(c3cccc(Cl)c3)CC2)c(=O)n1CCOc1ccccc1", "note": "[Nefazodone hydrochloride]", "growth AUC normalised to DMSO control": "0.942 (inactive)"}, {"smiles": "CC(=O)[C@H]1CC[C@H]2[C@@H]3CC=C4C[C@@H](O)CC[C@]4(C)[C@H]3CC[C@]12C", "note": "[Pregnenolone]", "growth AUC normalised to DMSO control": "1.01 (inactive)"}, {"smiles": "CCc1c2c(nc3ccc(OC(=O)N4CCC(N5CCCCC5)CC4)cc13)-c1cc3c(c(=O)n1C2)COC(=O)[C@]3(O)CC", "note": "[Irinotecan hydrochloride trihydrate]", "growth AUC normalised to DMSO control": "1 (inactive)"}, {"smiles": "O=C(O)c1cn(-c2ccc(F)cc2)c2cc(N3CCNCC3)c(F)cc2c1=O", "note": "[Sarafloxacin]", "growth AUC normalised to DMSO control": "0.0521 (active)"}, {"smiles": "Clc1ccc2c(c1)C(N1CCNCC1)=Nc1ccccc1O2", "note": "[Amoxapine]", "growth AUC normalised to DMSO control": "0.963 (inactive)"}, {"smiles": "COc1ccc(C2CNC(=O)C2)cc1OC1CCCC1", "note": "(configuration not stated) [Rolipram]", "growth AUC normalised to DMSO control": "0.952 (inactive)"}, {"smiles": "Cn1cnc2c1c(=O)[nH]c(=O)n2C", "note": "[Theobromine]", "growth AUC normalised to DMSO control": "1.06 (inactive)"}, {"smiles": "CCCC(=O)Nc1ccc(OCC(O)CNC(C)C)c(C(C)=O)c1", "note": "(configuration not stated) [Acebutolol hydrochloride]", "growth AUC normalised to DMSO control": "1.03 (inactive)"}, {"smiles": "Nc1nc(O)c2ncn(CCC(CO)CO)c2n1", "note": "[Penciclovir]", "growth AUC normalised to DMSO control": "0.944 (inactive)"}, {"smiles": "CC(=O)NCCCS(=O)(=O)O", "note": "[Acamprosate calcium]", "growth AUC normalised to DMSO control": "0.988 (inactive)"}, {"smiles": "CCCCc1cc2ccccc2c(OCCN(C)C)n1", "note": "[Dimethisoquin hydrochloride]", "growth AUC normalised to DMSO control": "0.97 (inactive)"}, {"smiles": "CC(=O)O[C@]1(C(C)=O)CC[C@H]2[C@@H]3C=C(Cl)C4=CC(=O)[C@@H]5C[C@@H]5[C@]4(C)[C@H]3CC[C@@]21C", "note": "[Cyproterone acetate]", "growth AUC normalised to DMSO control": "1.01 (inactive)"}, {"smiles": "CS(=O)(=O)c1ccc([C@@H](O)[C@@H](CO)NC(=O)C(Cl)Cl)cc1", "note": "[Thiamphenicol]", "growth AUC normalised to DMSO control": "0.032 (active)"}, {"smiles": "CC1CS(=O)(=O)CCN1/N=C/c1ccc([N+](=O)[O-])o1", "note": "(configuration not stated) [Nifurtimox]", "growth AUC normalised to DMSO control": "0.596 (active)"}, {"smiles": "C#C[C@]1(O)CC[C@H]2[C@@H]3CCC4=Cc5oncc5C[C@]4(C)[C@H]3CC[C@@]21C", "note": "[Danazol]", "growth AUC normalised to DMSO control": "0.908 (inactive)"}, {"smiles": "COC(=O)C1=C(C)NC(C)=C(C(=O)OCC(C)C)C1c1ccccc1[N+](=O)[O-]", "note": "(configuration not stated) [Nisoldipine]", "growth AUC normalised to DMSO control": "0.996 (inactive)"}, {"smiles": "O=C(O)c1cccnc1", "note": "[Niacin]", "growth AUC normalised to DMSO control": "1.07 (inactive)"}, {"smiles": "CCN(CC)C(C)CN1c2ccccc2Sc2ccccc21", "note": "(configuration not stated) [Ethopropazine hydrochloride]", "growth AUC normalised to DMSO control": "0.963 (inactive)"}, {"smiles": "CN1CC2c3ccccc3Oc3ccc(Cl)cc3C2C1", "note": "(configuration not stated) [Asenapine maleate]", "growth AUC normalised to DMSO control": "0.851 (active)"}, {"smiles": "COc1ccccc1N1CCN(CC(O)COc2cccc3ccccc23)CC1", "note": "(configuration not stated) [Naftopidil dihydrochloride]", "growth AUC normalised to DMSO control": "0.971 (inactive)"}, {"smiles": "COc1cc(C)c(/C=C/C(C)=C/C=C/C(C)=C/C(=O)O)c(C)c1C", "note": "[Acitretin]", "growth AUC normalised to DMSO control": "0.995 (inactive)"}]}]}
